Test [1] can be described thus: Cell Viability - Jurkat (AID 426;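 active means dose-dependent loss of cell ATP signal giving a full or clear fitted curve, ranked by lower potency value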; further: potency means the concentration at half of the fitted maximal effect). The note with it: qHTS. An outline of the steps: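 Cells of the human T-cell leukemia line Jurkat (E6-1) are seeded at 5000 per well, treated with compound across a concentration range for 40 hours at 37 °C, then lysed with CellTiter-Glo; luminescence reports ATP.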
Test [2] is described as follows: Cell Viability - Hek293 (AID 427;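 active means compounds whose dose-response curve shows a full or clear partial loss of cell viability, called from curve shape rather than a numeric limit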;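 further: potency means the concentration at half of the fitted maximal effect; cells exposed to compound for 40 hours at 37 °C before reading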). The note with it: qHTS. An outline of the steps: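 AC50 values derive from Hill-modelled concentration-response of ATP-based luminescence, normalized between DMSO-only and 100 uM tamoxifen controls. Cells were exposed in complete culture medium for 40 hr at 37 °C before detection.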
(qHTS replaces the single test concentration by a dilution series.)

Test [3] concerns the target Mitogen-activated protein kinase 10 (Mus musculus) (UniProt Q61831). Briefly: JNK3 AlphaScreen Assay (AID 530; active means well fitted curve in either direction with a large enough effect, not every such curve was filed as active;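 further: kinase came from lysate of stimulated human HepG2 cells; signal reports phosphorylation of biotinylated GST-cJun 1-79 at Ser73 with 10 µM ATP; on the % scale 0 is the no-effect control and ±100 the full control effect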). An outline of the steps: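 qHTS titrations with 15 min compound pre-incubation before adding ATP (10 uM final). Read-out: AlphaScreen of Ser73-phosphorylated biotin-GST-cJun using HepG2 lysate JNK3 activated by IL-1β and TNFα.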
Background: In Alpha technology, singlet oxygen from a donor bead excites a nearby acceptor bead.

A short description of test [4]: Cell Viability - NIH 3T3 (AID 541).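 Further: plate controls were DMSO alone for no effect and tamoxifen positive control for full effect; nearly all actives have a fitted effect of over 25% in size.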 The note with it: NIH 3T3 cell viability, qHTS; activity change, negative = cytotoxicity: at 92.2 µM (top of the series). Put shortly: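 Cells seeded at 1000/well, rested 5 hr at 37 °C, then dosed and incubated 40 hr at 37 °C. CellTiter-Glo added, 20 min room temperature, luminescence read. AC50 by Hill fit.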
Test [5] can be described thus: Cell Viability - H-4-II-E (AID 543). Further: on the % scale 0 is the no-effect control and ±100 the full control effect; nearly all actives have a fitted effect of over 35% in size. Put shortly: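 Cells seeded at 1500 per well and rested 5 hr; compounds added; 40 hr incubation at 37 °C; CellTiter-Glo added, 20 min at room temperature; luminescence read. Hill-equation fits gave AC50.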
Test [6] is described as follows: Cellular Toxicity (caspase-3) NIH 3T3 (AID 666).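 Further: caspase signal read after 16 h compound exposure; 0% = DMSO basal and 100% = 100 µM tamoxifen stimulation.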 Put shortly: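 Cells were plated at 1000 per well and incubated 5 hr at 37°C, then compound was added for 16 hr. Caspase-Glo 3/7 reagent followed for 20 min at room temperature before luminescence was read.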
Test [7] can be described thus: Cell Viability - LYMP2-004 (AID 966).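 Further: plate controls were DMSO only for no effect and tetraoctylammonium bromide control for full effect; nearly all actives have a fitted effect of over 65% in size.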 Put shortly: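 qHTS cytotoxicity: human lymphoblastoid line, 24 hr compound treatment, 37 C, complete medium. Viability read as cellular ATP via luciferase luminescence; tetraoctylammonium bromide served as positive control.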
A short description of test [8]: Cell Viability - LYMP2-019 (AID 973).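 Further: 0% = DMSO alone and full effect = 92 µM tetraoctylammonium bromide; nearly all actives have a fitted effect of over 55% in size.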 An outline of the steps:
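Cytotoxicity is scored as a concentration-dependent drop in cellular ATP after cells (2500/well) receive compound for 24 hr at 37 C. Tetraoctylammonium bromide serves as positive control.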

Test [9] is described as follows: Cell Viability - LYMP2-021 (AID 974).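 Further: compound exposure lasts 24 hours at 37 °C; on the % scale 0 is the no-effect control and ±100 the full control effect; nearly all actives have a fitted effect of over 55% in size.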 An outline of the steps: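 Loss of cellular ATP, measured with a luciferase-based CellTiter-Glo readout, serves as the toxicity signal in human lymphoblastoid cells treated for 24 hours at 37 C. Potency is reported as AC50 from a standard Hill model.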
Test [10] can be described thus: Cell Viability - LYMP2-023 (AID 975).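 Further: cellular ATP measured by luciferase luminescence as viability proxy; plate controls were DMSO only for no effect and 92 µM tetraoctylammonium bromide control for full effect; nearly all actives have a fitted effect of over 55% in size.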 An outline of the steps:
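Steps: seed 2500 human lymphoblastoid cells per well, incubate 5 hr at 37 C, add compound for 24 hr at 37 C, add CellTiter-Glo, hold 30 min at room temperature, read luminescence. AC50 derived by Hill modelling.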

A short description of test [11]: Cell Viability - LYMP2-002 (AID 977).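 Further: compound exposure lasted 24 h at 37 °C; plate controls were DMSO only for no effect and 92 µM tetraoctylammonium bromide for full effect.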 Put shortly:
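Human lymphoblastoid cells (2500/well) in complete medium were preincubated 5 hr at 37 C, then exposed to compounds for 24 hr at 37 C. Intracellular ATP was read by CellTiter-Glo luminescence; AC50 came from Hill-equation concentration-response fits.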

Test [12] in a line: Cell Viability - LYMP2-007 (AID 979).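 Further: cells exposed to compound for 24 h before reading; 0% = DMSO only and the negative end = 92 µM tetraoctylammonium bromide; nearly all actives have a fitted effect of over 60% in size.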 Put shortly: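 Cells are seeded at 2500 per well and rested 5 hr. Compounds are then added over a concentration series for 24 hr at 37 C. CellTiter-Glo is added for 30 min at room temperature before luminescence reading.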
A short description of test [13]: Cell Viability - LYMP2-014 (AID 983).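 Further: plate controls were DMSO only for no effect and 92 µM tetraoctylammonium bromide for full effect; nearly all actives have a fitted effect of over 50% in size.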 Put shortly:
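Cells are plated at 2500/well and left 5 hr at 37 C. Compounds are added across a concentration range and incubated 24 hr at 37 C in complete medium. CellTiter-Glo is added, and luminescence is read after 30 min at room temperature.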

Test [14] is described as follows: Cell Viability - LYMP2-018 (AID 985).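 Further: compound exposure lasted 24 hr at 37 °C; plate controls were DMSO only for no effect and tetraoctylammonium bromide at 92 µM for full effect; nearly all actives have a fitted effect of over 50% in size.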 An outline of the steps:
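Seed 2500 lymphoblastoid cells per well, incubate 5 hr at 37 C, add compound and incubate 24 hr at 37 C, add CellTiter-Glo, wait 30 min at room temperature, then read luminescence.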

The nature of test [15]: Cell Viability - LYMP2-020 (AID 986).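 Further: plate controls were DMSO only for no effect and tetraoctylammonium bromide at 92 µM for full effect; nearly all actives have a fitted effect of over 55% in size.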 An outline of the steps:
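Seed 2500 cells per well and incubate 5 hr at 37 C. Add compounds at a concentration series and incubate 24 hr at 37 C. Add CellTiter-Glo, wait 30 min at RT, read luminescence, and fit a Hill curve for AC50.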

The nature of test [16]: Cell Viability - LYMP2-022 (AID 987). An outline of the steps:
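Cells were seeded at 2500 per well, rested 5 hr at 37 C, and treated with titrated compounds for 24 hr at 37 C. Cellular ATP was then quantified by luciferase luminescence, and AC50 values were derived from Hill-modelled concentration-response curves.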

Test [17] in a line: Cell Viability - LYMP2-026 (AID 989). Further: on the % scale 0 is the no-effect control and ±100 the full control effect; nearly all actives have a fitted effect of over 50% in size. An outline of the steps: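 Cells are seeded at 2500 per well and held 5 hr at 37 C. Compounds are added in concentration series for 24 hr, then CellTiter-Glo reagent is applied and luminescence read.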
The nature of test [18]: qHTS assay for small molecule agonists of retinoid X receptor alpha signaling (AID 588544). The note with it: HEK293T RXRa-UAS-bla, beta-lactamase reporter, 18 h; 530 nm emission.
A short description of test [19]: qHTS assay for small molecule antagonists of retinoid X receptor alpha signaling (AID 588546).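 Further: cells stimulated with 9-cis-retinoic acid as agonist; on the % scale 0 is the no-effect control and ±100 the full control effect.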 Particulars: HEK293T RXRa-UAS-bla, beta-lactamase ratio, antagonist mode; measured here: W530 green channel, cytotoxicity proxy. An outline of the steps: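 Beta-lactamase reporter inhibition, read as CCF4 fluorescence ratio (ex 405, em 460/530 nm) after 2 h at RT. HEK293T UAS-bla cells, 2500/well, were stimulated with 9-cis-RA at 500 or 100 nM final alongside test compound for 18 h at 37 C.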

In test [20] the target is Voltage-gated inwardly rectifying potassium channel KCNH2 (Homo sapiens) (UniProt Q12809). The test can be described thus: qHTS Assay for Small Molecule Inhibitors of the Human hERG Channel Activity (AID 588834).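 Further: lower thallium flux fluorescence means stronger hERG block; nearly all actives have a fitted effect of over 50% in size.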 Further: potency means the concentration at half of the fitted maximal effect. Put shortly:
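Cells were infected with hERG-BacMam virus for 4 hrs at room temperature, grown overnight, then seeded at 2000/well. After dye loading and roughly 10 min compound treatment, thallium influx was triggered and fluorescence recorded.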

“And” between values parts separate entries of the source, which are not always exact repeats. Identical values can stand only once. Records with an inconclusive call do not appear. The source made the active and inactive calls. Unless noted, the call rests on the fitted dose curve; in most records, active means well fitted curve in the direction sought with a large enough effect; inconclusive means small, poorly fitted or top-dose-only effect, or another doubt; inactive means no such curve, though single readings can be large; an effect the other way counts as inactive or inconclusive. Bounds are passed on as bounds.

Sequence of Voltage-gated inwardly rectifying potassium channel KCNH2 (Homo sapiens) (Q12809 whole entry, looked up): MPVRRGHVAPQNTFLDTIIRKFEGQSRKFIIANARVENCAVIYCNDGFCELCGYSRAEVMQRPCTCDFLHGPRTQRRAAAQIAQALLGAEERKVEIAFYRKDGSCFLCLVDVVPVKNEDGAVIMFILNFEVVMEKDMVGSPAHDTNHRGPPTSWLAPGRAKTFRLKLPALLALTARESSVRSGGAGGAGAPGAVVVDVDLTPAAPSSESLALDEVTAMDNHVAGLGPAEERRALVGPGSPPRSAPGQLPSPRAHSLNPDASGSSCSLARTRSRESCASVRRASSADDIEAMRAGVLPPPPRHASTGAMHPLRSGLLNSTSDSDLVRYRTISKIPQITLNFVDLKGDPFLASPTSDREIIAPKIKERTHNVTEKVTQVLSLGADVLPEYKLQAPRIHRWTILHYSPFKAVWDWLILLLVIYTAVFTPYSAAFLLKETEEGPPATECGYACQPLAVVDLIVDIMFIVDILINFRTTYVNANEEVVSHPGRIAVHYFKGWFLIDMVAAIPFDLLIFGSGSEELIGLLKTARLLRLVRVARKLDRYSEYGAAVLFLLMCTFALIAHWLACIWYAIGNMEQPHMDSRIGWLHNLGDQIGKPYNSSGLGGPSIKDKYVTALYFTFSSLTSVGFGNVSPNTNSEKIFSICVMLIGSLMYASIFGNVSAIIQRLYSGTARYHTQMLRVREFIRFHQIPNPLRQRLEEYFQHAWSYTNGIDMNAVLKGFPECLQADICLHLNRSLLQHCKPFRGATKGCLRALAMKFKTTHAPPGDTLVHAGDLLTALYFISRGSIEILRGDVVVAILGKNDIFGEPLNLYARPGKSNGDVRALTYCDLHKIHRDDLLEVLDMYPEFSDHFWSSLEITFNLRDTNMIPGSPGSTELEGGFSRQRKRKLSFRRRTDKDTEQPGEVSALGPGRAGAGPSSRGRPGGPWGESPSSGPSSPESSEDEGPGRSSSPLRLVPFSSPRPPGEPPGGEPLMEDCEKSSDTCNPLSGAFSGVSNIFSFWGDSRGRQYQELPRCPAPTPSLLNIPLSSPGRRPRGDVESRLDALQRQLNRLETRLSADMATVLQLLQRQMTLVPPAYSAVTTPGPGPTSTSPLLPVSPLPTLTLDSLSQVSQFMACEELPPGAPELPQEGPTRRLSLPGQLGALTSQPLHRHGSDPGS

Regarding `O=C=NC1CCCCC1`, the Potency in test [1] and in [2] was > 92 µM (inactive) in each case. The call in test [3] and in [6] was inactive. Besides, in test [4], the activity change, negative = cytotoxicity was -1.14% (inactive) and -2.08% (inactive). For the same compound, the Potency result in test [5], in test [7], in test [8], in [9], in [10] and in test [11] was “inactive” throughout. Further, the Potency result in test [12], in [13], in [14], in test [15], in [16] and in test [17] was “inactive” each time. Also, in test [20], the Potency result was “inactive”. Further, the max response in test [18] was -3.28% and -9.66%; in [19] it was -7.8% and -5.15%.
In the case of `CCCC(=O)Cl`, the Potency in [1] and in test [2] was > 92 µM (inactive) each time. Also, the result in test [3] and in test [6] was inactive. Further, in test [4], the activity change, negative = cytotoxicity is -0.413% (inactive). For the same compound, the Potency entry in test [5], in test [7], in test [8], in [9], in test [10] and in [11] was “inactive” each time. Also, the Potency entry in test [12], in [13], in [14], in test [15], in test [16] and in test [17] was “inactive” each time. Further, the Potency result in [20] is “inactive”. Also, the max response in [18] was -4.61%; in test [19], -5.53%.
Consider `C=CC(=O)OCC`, for which the Potency in test [1] and in test [2] was > 92 µM (inactive) each time. The compound was called inactive in test [3] and in test [6]. Further, the activity change, negative = cytotoxicity in [4] is -21.9% (inactive). The Potency result in test [5], in test [7], in test [8], in [9], in test [10] and in test [11] was “inactive” each time. Further, the Potency result in [12], in test [13], in test [14], in test [15], in test [16] and in test [17] was “inactive” throughout. Further, the Potency result in test [20] is “inactive”. The max response was -5.05% in [18] and -8.36% in [19].
On to `CCOP(=S)(OCC)Oc1ccc([N+](=O)[O-])cc1`, for which the Potency is > 92 µM (inactive) in [1], > 92 µM (inactive) in test [2] and 35.5 µM (active) in [20]. Besides, the outcome in [3] and in test [6] was inactive. The activity change, negative = cytotoxicity in [4] was -19.3% (inactive). Moreover, the Potency result in test [5], in [7], in test [8], in [9], in test [10] and in test [11] was “inactive” each time. Also, the Potency entry in test [12], in [13], in [14], in test [15], in [16] and in test [17] was “inactive” each time. The max response in [18] was -6.89% and 6.11%; in test [19], 14.9% and 8.35%.
For `O=NN(c1ccccc1)c1ccccc1`, the Potency in test [1] and in test [2] was > 92 µM (inactive) throughout. Also, the call in test [3] and in [6] was inactive. In test [4], the activity change, negative = cytotoxicity is -6.8% (inactive). Further, the Potency result in test [5], in [7], in [8], in [9], in test [10] and in [11] was “inactive” in each case. The Potency result in [12], in test [13], in test [14], in [15], in test [16] and in [17] was “inactive” in each case. The Potency result in test [20] is “inactive”. Also, the max response is -13.1% and -6.23% in test [18]; -5.84% and -1.3% in test [19].
`COc1ccc(N)cc1`: the Potency in test [1] and in [2] was > 92 µM (inactive) in each case. For the same compound, the compound was classed as inactive in test [3] and in test [6]. In [4], the activity change, negative = cytotoxicity is -5.61% (inactive). Also, the Potency entry in test [5], in test [7], in test [8], in test [9], in [10] and in test [11] was “inactive” in each case. Further, the Potency result in [12], in [13], in [14], in test [15], in test [16] and in [17] was “inactive” in each case. Also, the Potency result in test [20] is “inactive”. Besides, the max response in test [18] was 14.8% and 16.7%; in [19] it was 0.204% and 7.89%.

For the origin of these results see PubChem BioAssay (NCATS).
